Source: ChEMBL document CHEMBL1961873, “Compounds: GSK PKIS; Assays: Nanosyn kinase panel” (2012)

These compounds were tested against T1, Ephrin type-B receptor 4 (Homo sapiens) (UniProt P54760). Details: at 0.1 µM.
T1 sequence (whole entry): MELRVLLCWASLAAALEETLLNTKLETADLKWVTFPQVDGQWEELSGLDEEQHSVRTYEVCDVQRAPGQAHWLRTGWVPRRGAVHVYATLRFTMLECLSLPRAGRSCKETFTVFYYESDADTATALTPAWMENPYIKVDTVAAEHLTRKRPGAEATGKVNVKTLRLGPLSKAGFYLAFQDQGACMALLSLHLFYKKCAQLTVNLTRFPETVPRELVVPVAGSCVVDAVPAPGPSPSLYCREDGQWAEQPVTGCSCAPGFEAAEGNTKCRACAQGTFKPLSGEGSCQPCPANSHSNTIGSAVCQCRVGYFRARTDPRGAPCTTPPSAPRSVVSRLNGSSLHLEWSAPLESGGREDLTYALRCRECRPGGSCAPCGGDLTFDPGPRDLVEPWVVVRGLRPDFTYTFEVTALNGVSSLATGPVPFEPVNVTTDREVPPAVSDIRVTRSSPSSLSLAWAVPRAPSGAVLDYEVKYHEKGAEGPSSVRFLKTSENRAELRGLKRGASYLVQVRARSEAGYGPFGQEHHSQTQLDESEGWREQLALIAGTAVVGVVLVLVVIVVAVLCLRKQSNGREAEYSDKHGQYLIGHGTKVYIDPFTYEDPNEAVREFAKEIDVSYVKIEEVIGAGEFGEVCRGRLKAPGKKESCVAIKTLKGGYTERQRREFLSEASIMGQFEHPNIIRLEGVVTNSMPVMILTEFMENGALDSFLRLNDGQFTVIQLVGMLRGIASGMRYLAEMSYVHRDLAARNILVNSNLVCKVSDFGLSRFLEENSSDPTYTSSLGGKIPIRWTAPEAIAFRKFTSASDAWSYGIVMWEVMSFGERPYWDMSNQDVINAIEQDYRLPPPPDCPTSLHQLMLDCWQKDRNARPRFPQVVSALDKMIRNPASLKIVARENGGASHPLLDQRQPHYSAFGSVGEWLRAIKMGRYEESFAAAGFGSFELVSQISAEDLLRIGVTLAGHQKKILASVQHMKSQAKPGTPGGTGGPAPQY

Compared with `CN1CCN(C(=O)c2ccc(NC(=O)Nc3ccc(N(C)c4ccnc(Nc5ccc(CS(C)(=O)=O)cc5)n4)cc3)cc2)CC1`, `COC(=O)Nc1nc2cc(Oc3ccc(NC(=O)Nc4cccc(Br)c4)cc3)ccc2[nH]1` is higher in inhibition: 2.21% for the first, 9.97% for the second.

Going from `COc1cccc(-n2ncc3c(N/N=C/c4ccc(S(C)(=O)=O)cc4)ncnc32)c1` to `COc1cccc(-n2nc(C)c3c(N/N=C(\C)c4ccncc4)ncnc32)c1`, the inhibition rises from -0.79% to 0.44%.

Compared with `NS(=O)(=O)c1ccc(NC=C2C(=O)Nc3ccc4ncsc4c32)cc1`, `NS(=O)(=O)c1ccc(Nc2cc(-c3cccc(O)c3)n[nH]2)cc1` is lower in inhibition: 4.95% for the first, 1.74% for the second.

Compared with `CS(=O)(=O)CCNCc1nc(-c2ccc3ncnc(Nc4ccc(OCc5cccc(C(F)(F)F)c5)cc4)c3c2)cs1`, `NS(=O)(=O)c1ccc(-c2cc3ccncc3cc2OCc2ccccc2)cc1` is higher in inhibition: -1.44% for the first, 2.88% for the second.

Compared with `C[C@@H](Oc1cc(-n2cnc3ccc(OC[C@@H](O)CO)cc32)sc1C(N)=O)c1ccccc1Cl`, `COc1cc2ncn(-c3cc(OCc4ccccc4S(C)(=O)=O)c(C#N)s3)c2cc1OC` is higher in inhibition: -3.41% for the first, 4.74% for the second.

First: Cc1ccc(Nc2ccnc(Nc3cccc(C(N)=O)c3)n2)cc1O
Second: COc1cc2ncnc(Nc3ccc(C)c(O)c3)c2cc1OC
The inhibition of the first is lower: 2.22% for the first, 8.74% for the second.

First: CCn1c(-c2nonc2N)nc2ccc(F)cc21
Second: COc1cc(Nc2nccc(-c3cnn4ncccc34)n2)cc(OC)c1
The inhibition of the first is lower: 1.64% for the first, 2.69% for the second.

Going from `NS(=O)(=O)c1cccc(-c2cc3ccncc3cc2OCc2ccccc2)c1` to `COC(=O)c1cncc(/C=C/c2c(C)cc(O)cc2C)c1`, the inhibition rises from 2.45% to 6.99%.

Each compound was assayed against T1, Ephrin type-B receptor 4 (Homo sapiens). Details: at 1 µM.

Compared with `C[C@@H](Oc1cc(-n2cnc3ccc(OCC4CCN(C)CC4)cc32)sc1C(N)=O)c1ccccc1C(F)(F)F`, `C[C@@H](Oc1cc(-n2cnc3ccc(OC[C@@H](O)CO)cc32)sc1C(N)=O)c1ccccc1Cl` is lower in inhibition: 0.52% for the first, -0.4% for the second.

Going from `Cc1cc(O)cc(C)c1/C=C/c1cncc(C(=O)N(C)C)c1` to `COC(=O)c1ccc2c(c1)C(=Cc1cc(Br)c(O)c(Br)c1)C(=O)N2`, the inhibition falls from 7.53% to 3.68%.

Going from `c1ccc(Nc2ncc(-c3ccccc3)o2)cc1` to `CCS(=O)(=O)c1ccc(OC)c(Nc2ncc(-c3cccc(OC)c3)o2)c1`, the inhibition rises from 5.49% to 11.9%.

Compared with `COc1ccc(-c2nn3ncccc3c2-c2ccnc(Nc3cccc(C(F)(F)F)c3)n2)cc1`, `Cc1ccc2c(-c3ccnc(Nc4ccc5c(c4)OCCO5)n3)c(-c3ccc(C(F)(F)F)cc3)nn2n1` is lower in inhibition: 5.01% for the first, 1.46% for the second.

Compared with `Cc1ccc(NC(=O)CC2CC2)cc1-c1ccc(C(=O)NCC2CC2)cc1`, `Cc1ccc(Nc2ccnc(Nc3cccc(C(N)=O)c3)n2)cc1O` is higher in inhibition: 3.43% for the first, 29.1% for the second.

Compared with `COc1cc(/C=N/Nc2ncnc3c2cnn3C(C)C)ccc1O`, `COc1cccc(-n2ncc3c(N/N=C/c4ccc(C)cc4)ncnc32)c1` is lower in inhibition: 21.4% for the first, 3.21% for the second.

Going from `Nc1ccc(C#Cc2cncnc2Nc2ccc(OCc3cccc(F)c3)c(Cl)c2)cc1` to `CS(=O)(=O)CCNCc1nc(-c2ccc3ncnc(Nc4ccc(OCc5cccc(C(F)(F)F)c5)cc4)c3c2)cs1`, the inhibition falls from 2.45% to 2.09%.

Compared with `ON=C1CCc2cc(-c3nc(C4CCNCC4)[nH]c3-c3ccncc3)ccc21`, `Oc1cccc(-c2nc(-c3ccccc3)[nH]c2-c2ccncc2)c1` is higher in inhibition: 1.02% for the first, 9.99% for the second.

First: CC(C)c1ccc2c(c1)NC(=O)/C2=N/Nc1ccc(S(N)(=O)=O)cc1
Second: Cc1cc(Cl)cc2c1NC(=O)C2=NNc1ccc(S(N)(=O)=O)cc1
The inhibition of the first is lower: 0.29% for the first, 1.46% for the second.

First: CC(C)c1ccc(Nc2nccc(-c3cnn4ncccc34)n2)cc1
Second: N#Cc1cccc(Nc2nccc(-c3cnn4ncccc34)n2)c1
The inhibition of the first is lower: 2.76% for the first, 22.5% for the second.

Compared with `CN1CCN(C(=O)c2ccc(NC(=O)Nc3ccc(N(C)c4ccnc(Nc5ccc(CS(C)(=O)=O)cc5)n4)cc3)cc2)CC1`, `COC(=O)Nc1nc2cc(Oc3ccc(NC(=O)Nc4cccc(Br)c4)cc3)ccc2[nH]1` is higher in inhibition: 11% for the first, 26% for the second.

First: COc1cccc(-n2ncc3c(N/N=C/c4ccc(S(C)(=O)=O)cc4)ncnc32)c1
Second: COc1cccc(-n2nc(C)c3c(N/N=C(\C)c4ccncc4)ncnc32)c1
The inhibition of the first is higher: 6.93% for the first, 1.01% for the second.

First: NS(=O)(=O)c1ccc(NC=C2C(=O)Nc3ccc4ncsc4c32)cc1
Second: NS(=O)(=O)c1ccc(Nc2cc(-c3cccc(O)c3)n[nH]2)cc1
The inhibition of the first is higher: 12.2% for the first, 4.14% for the second.

First: NS(=O)(=O)c1ccc(-c2cc3ccncc3cc2OCc2ccccc2)cc1
Second: CCn1c(-c2nonc2N)nc2ccc(F)cc21
The inhibition of the first is higher: 2.91% for the first, 1.12% for the second.
